Experimental findings from PubChem BioAssay (EPA / NIEHS) are described below.

The target of experiment [1] is Bile acid receptor (Homo sapiens) (UniProt Q96RI1). In words: ATG_IR1_CIS: Attagene CIS-FACTORIAL HepG2 Assay for human Nuclear Receptor Subfamily 1 Group H Member 4 (NR1H4), IR1 submotif (AID 2282946). The following applies: IR1 reporter transcription, actives raise or lower the signal. A digest of the protocol: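 Fluorescence of capillary-separated, HpaI-digested RT-PCR reporter products gave IR1-element mRNA induction in HepG2 cells 24 h after dosing. Endogenous transcription factors drove the cis-regulated reporters; activity was fitted bidirectionally against DMSO.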

The nature of experiment [2]: ATG_GRE_CIS: Attagene CIS-FACTORIAL HepG2 Assay for human Glucocorticoid Response Elements (GRE) (AID 2282947). The following applies: HepG2 GRE cis-reporter, Attagene multiplex mRNA; actives raise or lower the signal. Put shortly:
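Read-out: fluorescent reporter-transcript fragments separated by capillary electrophoresis after RT-PCR. Transiently transfected HepG2 cells carrying cis-element-driven reporter units were dosed for 24 h; gain or loss of signal fitted against DMSO control.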

A short description of experiment [3]: ATG_ISRE_CIS: Attagene CIS-FACTORIAL HepG2 Assay for human Interferon Regulatory Factor 1 (IRF1) binding to an Interferon-Stimulated Response Element (ISRE) (AID 2282948). The following applies: HepG2 ISRE cis-reporter (Attagene), mRNA transcription readout; actives raise or lower the signal. A digest of the protocol: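 Endogenous transcription factor activity read as reporter transcript abundance via RT-PCR and capillary electrophoresis. HepG2 cells transiently transfected, 24 h chemical exposure. Gain or loss fitted against DMSO baseline.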

Experiment [4] in a line: ATG_M_32_CIS: Attagene CIS-FACTORIAL HepG2 Assay for M32 Transcription Factor (Internal Marker) (AID 2282949).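 Further: background control marker of the multiplexed CIS panel rather than a real target.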 The settings on record: HepG2 Attagene cis-factorial M32 reporter, mRNA; actives raise or lower the signal. Put shortly:
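Using DMSO as baseline, bidirectional curve fits were applied to reporter mRNA signals. These came from transiently transfected HepG2 cells exposed for 24 h, with RNA analysed by RT-PCR, FAM primer extension, HpaI digestion and CE.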

Experiment [5] can be described thus: ATG_M_06_CIS: Attagene CIS-FACTORIAL HepG2 Assay for M06 Transcription Factor (Internal Marker) (AID 2282950). The settings on record: HepG2 Attagene CIS-FACTORIAL M06 internal marker reporter; actives raise or lower the signal. Put shortly:
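One of many multiplexed endpoints: HepG2 reporter mRNA after 24 h dosing, detected by RT-PCR and capillary electrophoresis fluorescence; gain or loss of signal analysed against DMSO.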

Experiment [6] deals with Hypoxia-inducible factor 1-alpha (Homo sapiens) (UniProt Q16665). In words: ATG_HIF1a_CIS: Attagene CIS-FACTORIAL HepG2 Assay for human Hypoxia Inducible Factor 1 (HIF1A) (AID 2282951). The following applies: HepG2 Attagene cis-factorial HIF1a reporter transcription; actives raise or lower the signal. A digest of the protocol: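 In this multiplexed cell assay, HepG2 cells bearing transfected cis reporters are dosed for 24 h and reporter mRNA is read by RT-PCR plus capillary electrophoresis; signal increases and decreases are both scored against DMSO.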

Experiment [7] concerns the target Hepatocyte nuclear factor 6 (Homo sapiens) (UniProt Q9UBC0). In words: ATG_HNF6_CIS: Attagene CIS-FACTORIAL HepG2 Assay for human Hepatocyte Nuclear Factor 6 (HNF6) (AID 2282952). The settings on record: HepG2 Attagene cis-factorial HNF6 reporter transcription; actives raise or lower the signal. Put shortly:
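Activity values derive from bidirectional fitting against DMSO of reporter mRNA levels, measured by capillary electrophoresis of labelled RT-PCR products from HepG2 cells exposed 24 h.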

Experiment [8] deals with Heat shock factor protein 1 (Homo sapiens) (UniProt Q00613). In words: ATG_HSE_CIS: Attagene CIS-FACTORIAL HepG2 Assay for human Heat Shock Transcription Factor 1 (HSE) (AID 2282953). The following applies: HepG2 HSE cis-reporter, Attagene RNA transcription; actives raise or lower the signal. A digest of the protocol: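 Using HepG2 with transfected cis-driven reporter constructs, compound effects on endogenous factor activity are scored as reporter mRNA change at 24 h. Detection: RT-PCR, HpaI digestion, capillary electrophoresis; bidirectional fitting to DMSO.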

A short description of experiment [9]: ATG_MRE_CIS: Attagene CIS-FACTORIAL HepG2 Assay for human Metal Responsive Element (MRE) (AID 2282954). The settings on record: HepG2 MRE cis-reporter transcription, Attagene multiplex; actives raise or lower the signal. Put shortly:
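RT-PCR/capillary electrophoresis readout of reporter mRNA, 24 h post-dosing, in HepG2 cells transfected with multiplexed cis-regulated reporter constructs. Gain or loss of signal fitted bidirectionally against DMSO baseline.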

Experiment [10] in a line: ATG_PBREM_CIS: Attagene CIS-FACTORIAL HepG2 Assay for human Phenobarbital-responsive Enhancer Module (PBREM) (AID 2282955). The following applies: HepG2 PBREM cis-reporter, Attagene multiplexed transcription; actives raise or lower the signal. A digest of the protocol: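 After a 24 h incubation with test chemical, transfected HepG2 cells yield total RNA; reporter-specific RT-PCR products are fluorescently labelled, HpaI-digested and resolved by capillary electrophoresis against ROX size standards.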

Experiment [11] concerns the target Paired box protein Pax-6 (Homo sapiens) (UniProt P26367). In words: ATG_Pax6_CIS: Attagene CIS-FACTORIAL HepG2 Assay for human Paired Box 6 (PAX6) (AID 2282956). The following applies: HepG2 CIS-FACTORIAL PAX6 reporter transcription, RNA readout; actives raise or lower the signal. A digest of the protocol: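 Read-out is reporter transcript level, measured by RT-PCR with fluorescent primer extension and capillary electrophoresis after 24 h dosing of transfected HepG2 cells. Activity in either direction fitted relative to DMSO control.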

Experiment [12] is described as follows: ATG_PXRE_CIS: Attagene CIS-FACTORIAL HepG2 Assay for human Pregnane X Receptor Element (PXRE) (AID 2282957). The following applies: HepG2 Attagene CIS-FACTORIAL PXRE reporter, mRNA; actives raise or lower the signal. Put shortly: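 Fluorescent capillary electrophoresis of amplified reporter cDNA gave the signal, collected 24 h after dosing HepG2 cells that held transfected cis-element reporter constructs.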

The nature of experiment [13]: ATG_PPRE_CIS: Attagene CIS-FACTORIAL HepG2 Assay for human Peroxisome Proliferator-activated Response Element (PPRE) (AID 2282958). The settings on record: HepG2 PPRE cis-element reporter, Attagene transcription factor profiling; actives raise or lower the signal. Put shortly:
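Multiplexed reporter transcription units under cis-regulatory promoters were transfected into HepG2 cells to capture endogenous factor activity. A 24 h incubation preceded RNA isolation and fluorescent RT-PCR fragment analysis.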

The nature of experiment [14]: ATG_RORE_CIS: Attagene CIS-FACTORIAL HepG2 Assay for human RAR-related Orphan Receptor Element (RORE) (AID 2282959). The settings on record: HepG2 Attagene cis-factorial RORE reporter, mRNA; actives raise or lower the signal. Put shortly: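 Fluorescence intensity of reporter-specific cDNA fragments, separated by capillary electrophoresis, gives the signal. Source: HepG2 liver cells transiently transfected with cis-element reporters and exposed 24 h; DMSO-normalized bidirectional fit.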

Experiment [15] in a line: ATG_Sox_CIS: Attagene CIS-FACTORIAL HepG2 Assay for human SRY-box transcription factor (SOX) (AID 2282960). The settings on record: HepG2 Attagene cis-factorial SOX reporter, mRNA; actives raise or lower the signal. A digest of the protocol: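 After 24 h of chemical treatment, transfected HepG2 reporter cells are lysed for total RNA. Transcript levels come from RT-PCR with labelled primer extension and capillary electrophoresis, analysed bidirectionally versus DMSO.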

Experiment [16] deals with Transcription factor Sp1 (Homo sapiens) (UniProt P08047). In words: ATG_Sp1_CIS: Attagene CIS-FACTORIAL HepG2 Assay for human Specificity Protein 1 (Sp1) (AID 2282961). The following applies: HepG2 Sp1 cis-reporter transcription, actives raise or lower the signal. Put shortly:
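Sp1-driven reporter mRNA, read as capillary electrophoresis fluorescence after RT-PCR, in transiently transfected HepG2 cells dosed for 24 h; signal change in either direction relative to DMSO.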

The target in experiment [17] is Signal transducer and activator of transcription 3 (Homo sapiens) (UniProt P40763). In words: ATG_STAT3_CIS: Attagene CIS-FACTORIAL HepG2 Assay for human Signal Transducer and Activator of Transcription 3 (STAT3) (AID 2282963). The following applies: HepG2, Attagene cis-factorial STAT3 reporter transcription; actives raise or lower the signal. Put shortly: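 Readout: fluorescent reporter mRNA fragments resolved by capillary electrophoresis. Setup: HepG2 transfected with MRTUs reporting endogenous transcription-factor activity, dosed 24 h. Gain or loss of signal fitted bidirectionally against DMSO control.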

Experiment [18] in a line: ATG_TA_CIS: Attagene CIS-FACTORIAL HepG2 Assay for human TA Basal Promoter (AID 2282964). The following applies: HepG2 Attagene CIS-factorial TA basal promoter reporter; actives raise or lower the signal. A digest of the protocol:
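Transient MRTU transfection of HepG2 preceded 24 h compound exposure. Reporter mRNA levels were then read by RT-PCR with capillary electrophoresis, and this background-control endpoint was fitted bidirectionally to DMSO.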

Experiment [19] in a line: ATG_TCF_b_cat_CIS: Attagene CIS-FACTORIAL HepG2 Assay for human T-Cell-Factor with beta-catenin (TCF/b-cat) (AID 2282965). The following applies: HepG2 TCF/beta-catenin cis-reporter transcription, actives raise or lower the signal. A digest of the protocol: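 Cells of the HepG2 line carry transiently transfected reporter units whose promoters respond to endogenous factors. Twenty-four hours post-dosing, reporter mRNA induction is measured by fluorescent RT-PCR and capillary electrophoresis, with DMSO as baseline.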

Experiment [20] is described as follows: ATG_SREBP_CIS: Attagene CIS-FACTORIAL HepG2 Assay for human Sterol Regulatory Element Binding (SREBP) (AID 2282962). The following applies: HepG2 Attagene cis-factorial SREBP reporter, mRNA; actives raise or lower the signal. A digest of the protocol:
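Endogenous SREBP activity read as cis-element-driven reporter transcript in transiently transfected HepG2, 24 h post-dosing; quantified via RT-PCR plus capillary electrophoresis of fluorescent fragments. Gain or loss of signal fitted relative to DMSO baseline.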

Activity calls are given as the source filed them. How the source made its calls: active means hit-call score of the fitted dose curve at least 0.9, where 1 is the maximum; inactive means score below 0.9.

One may read the AC50 as the concentration giving half of the maximal activity seen.

Paired box protein Pax-6 (Homo sapiens), sequence (P26367 whole entry, looked up): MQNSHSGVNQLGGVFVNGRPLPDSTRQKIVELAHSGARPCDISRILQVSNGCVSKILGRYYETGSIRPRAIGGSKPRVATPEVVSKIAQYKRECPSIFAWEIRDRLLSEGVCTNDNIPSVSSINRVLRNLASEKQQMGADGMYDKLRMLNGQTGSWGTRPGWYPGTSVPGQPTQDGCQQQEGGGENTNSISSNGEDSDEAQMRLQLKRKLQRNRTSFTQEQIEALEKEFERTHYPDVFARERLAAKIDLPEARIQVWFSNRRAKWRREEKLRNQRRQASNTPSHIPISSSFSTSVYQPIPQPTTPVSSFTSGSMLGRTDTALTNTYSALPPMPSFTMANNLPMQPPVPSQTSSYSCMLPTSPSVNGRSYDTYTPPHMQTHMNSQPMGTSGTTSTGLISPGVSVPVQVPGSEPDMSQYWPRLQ
Heat shock factor protein 1 (Homo sapiens), sequence (Q00613 whole entry, looked up): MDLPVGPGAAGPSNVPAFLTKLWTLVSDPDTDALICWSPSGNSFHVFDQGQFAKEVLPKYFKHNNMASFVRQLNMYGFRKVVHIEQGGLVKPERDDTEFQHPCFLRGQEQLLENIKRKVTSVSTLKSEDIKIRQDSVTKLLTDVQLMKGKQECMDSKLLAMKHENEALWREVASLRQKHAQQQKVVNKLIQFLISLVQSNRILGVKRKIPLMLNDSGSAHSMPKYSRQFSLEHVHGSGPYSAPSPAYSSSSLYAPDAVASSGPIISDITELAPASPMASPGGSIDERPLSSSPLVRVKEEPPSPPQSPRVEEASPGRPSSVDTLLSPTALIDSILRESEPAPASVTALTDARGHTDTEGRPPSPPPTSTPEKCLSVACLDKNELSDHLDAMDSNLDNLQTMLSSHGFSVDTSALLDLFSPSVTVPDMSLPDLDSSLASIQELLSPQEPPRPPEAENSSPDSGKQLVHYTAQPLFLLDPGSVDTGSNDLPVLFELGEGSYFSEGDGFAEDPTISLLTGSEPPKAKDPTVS
Transcription factor Sp1 (Homo sapiens), sequence (P08047 whole entry, looked up): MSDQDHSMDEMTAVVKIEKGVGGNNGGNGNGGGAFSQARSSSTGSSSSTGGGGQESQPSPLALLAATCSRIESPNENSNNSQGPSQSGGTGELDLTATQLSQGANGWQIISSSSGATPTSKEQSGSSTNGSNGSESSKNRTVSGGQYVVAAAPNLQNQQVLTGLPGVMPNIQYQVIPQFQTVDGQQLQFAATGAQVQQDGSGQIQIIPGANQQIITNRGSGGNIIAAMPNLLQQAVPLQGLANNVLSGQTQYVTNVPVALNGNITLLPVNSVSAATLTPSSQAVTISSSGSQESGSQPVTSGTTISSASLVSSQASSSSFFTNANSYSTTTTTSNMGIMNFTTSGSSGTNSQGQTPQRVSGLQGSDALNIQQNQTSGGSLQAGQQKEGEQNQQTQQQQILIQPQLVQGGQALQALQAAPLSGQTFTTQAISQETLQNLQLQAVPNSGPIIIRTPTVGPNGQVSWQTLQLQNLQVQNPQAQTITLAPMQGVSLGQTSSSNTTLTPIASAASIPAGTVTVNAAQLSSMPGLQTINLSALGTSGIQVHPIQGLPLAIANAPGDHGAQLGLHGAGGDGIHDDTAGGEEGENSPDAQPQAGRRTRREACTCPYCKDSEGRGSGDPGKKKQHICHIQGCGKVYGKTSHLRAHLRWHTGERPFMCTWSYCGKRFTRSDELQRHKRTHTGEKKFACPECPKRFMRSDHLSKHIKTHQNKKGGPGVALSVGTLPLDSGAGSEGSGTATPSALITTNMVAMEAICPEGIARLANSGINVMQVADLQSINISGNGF
Bile acid receptor (Homo sapiens), sequence (Q96RI1 whole entry, looked up): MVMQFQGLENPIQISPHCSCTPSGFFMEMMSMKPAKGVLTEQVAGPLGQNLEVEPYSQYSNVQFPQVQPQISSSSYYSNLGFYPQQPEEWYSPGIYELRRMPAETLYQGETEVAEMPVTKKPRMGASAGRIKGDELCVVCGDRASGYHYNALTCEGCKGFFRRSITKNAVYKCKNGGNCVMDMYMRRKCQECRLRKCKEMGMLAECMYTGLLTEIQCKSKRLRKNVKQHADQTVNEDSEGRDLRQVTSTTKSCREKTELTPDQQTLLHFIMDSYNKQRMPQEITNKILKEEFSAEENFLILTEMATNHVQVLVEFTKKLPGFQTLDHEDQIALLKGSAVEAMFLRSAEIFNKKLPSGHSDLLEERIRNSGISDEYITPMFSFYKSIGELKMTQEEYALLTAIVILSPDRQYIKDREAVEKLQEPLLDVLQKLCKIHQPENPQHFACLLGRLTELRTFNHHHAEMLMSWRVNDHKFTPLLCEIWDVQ
Hypoxia-inducible factor 1-alpha (Homo sapiens), sequence (Q16665 whole entry, looked up): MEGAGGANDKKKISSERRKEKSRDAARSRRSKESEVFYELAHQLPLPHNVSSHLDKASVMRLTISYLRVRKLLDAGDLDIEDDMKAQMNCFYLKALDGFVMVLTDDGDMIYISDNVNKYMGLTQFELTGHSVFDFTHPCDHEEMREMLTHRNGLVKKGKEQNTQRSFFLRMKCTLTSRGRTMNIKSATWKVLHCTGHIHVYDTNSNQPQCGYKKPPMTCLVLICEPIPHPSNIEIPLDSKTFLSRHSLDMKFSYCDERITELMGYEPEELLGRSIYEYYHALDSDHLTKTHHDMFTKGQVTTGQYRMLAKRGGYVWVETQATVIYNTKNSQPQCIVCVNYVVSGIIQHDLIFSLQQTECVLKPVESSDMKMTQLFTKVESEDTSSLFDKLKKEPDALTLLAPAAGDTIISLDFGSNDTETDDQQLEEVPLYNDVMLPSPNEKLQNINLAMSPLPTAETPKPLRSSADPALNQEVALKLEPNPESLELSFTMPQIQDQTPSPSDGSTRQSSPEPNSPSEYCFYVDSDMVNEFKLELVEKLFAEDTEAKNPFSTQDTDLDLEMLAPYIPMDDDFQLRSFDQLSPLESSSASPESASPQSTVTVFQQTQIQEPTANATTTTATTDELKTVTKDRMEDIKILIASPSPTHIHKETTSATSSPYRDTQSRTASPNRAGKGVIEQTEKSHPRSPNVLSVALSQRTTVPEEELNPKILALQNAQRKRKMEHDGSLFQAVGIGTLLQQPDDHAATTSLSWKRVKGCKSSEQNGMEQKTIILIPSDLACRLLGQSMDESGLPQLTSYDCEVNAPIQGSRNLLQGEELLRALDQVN
Hepatocyte nuclear factor 6 (Homo sapiens), sequence (Q9UBC0 whole entry, looked up): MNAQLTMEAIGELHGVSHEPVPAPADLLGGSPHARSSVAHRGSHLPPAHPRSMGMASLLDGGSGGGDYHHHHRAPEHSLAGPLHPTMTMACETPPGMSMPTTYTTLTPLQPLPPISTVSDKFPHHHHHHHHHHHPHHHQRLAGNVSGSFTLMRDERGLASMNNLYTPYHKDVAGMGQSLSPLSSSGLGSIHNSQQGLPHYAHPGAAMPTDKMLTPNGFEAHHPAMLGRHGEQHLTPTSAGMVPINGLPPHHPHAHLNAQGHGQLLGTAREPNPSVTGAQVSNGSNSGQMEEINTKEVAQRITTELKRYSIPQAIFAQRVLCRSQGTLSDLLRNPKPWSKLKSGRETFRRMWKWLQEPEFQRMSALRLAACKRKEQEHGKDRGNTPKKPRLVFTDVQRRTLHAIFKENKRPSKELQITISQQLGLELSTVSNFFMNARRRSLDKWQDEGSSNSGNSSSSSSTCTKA
Signal transducer and activator of transcription 3 (Homo sapiens), sequence (P40763 whole entry, looked up, the tested form may be a part): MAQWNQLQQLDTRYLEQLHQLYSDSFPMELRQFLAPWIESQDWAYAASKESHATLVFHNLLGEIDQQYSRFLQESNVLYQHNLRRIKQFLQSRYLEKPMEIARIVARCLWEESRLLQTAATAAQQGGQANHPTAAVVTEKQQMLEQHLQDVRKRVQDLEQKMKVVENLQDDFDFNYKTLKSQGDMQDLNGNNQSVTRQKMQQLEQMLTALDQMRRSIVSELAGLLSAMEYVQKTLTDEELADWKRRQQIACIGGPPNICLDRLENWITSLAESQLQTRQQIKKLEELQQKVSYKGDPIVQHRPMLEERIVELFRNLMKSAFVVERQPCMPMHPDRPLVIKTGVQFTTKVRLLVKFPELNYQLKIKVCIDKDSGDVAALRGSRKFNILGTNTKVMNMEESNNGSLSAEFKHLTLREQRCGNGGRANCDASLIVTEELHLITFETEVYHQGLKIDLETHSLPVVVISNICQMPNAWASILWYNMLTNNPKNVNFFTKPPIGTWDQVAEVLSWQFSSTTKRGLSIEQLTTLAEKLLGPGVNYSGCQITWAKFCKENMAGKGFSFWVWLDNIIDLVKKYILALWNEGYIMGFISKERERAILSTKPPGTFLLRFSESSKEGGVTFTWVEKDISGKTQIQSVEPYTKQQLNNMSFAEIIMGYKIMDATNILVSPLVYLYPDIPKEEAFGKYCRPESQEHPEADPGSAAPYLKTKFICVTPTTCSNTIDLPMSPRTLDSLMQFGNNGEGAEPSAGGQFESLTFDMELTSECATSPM

Consider `CC1(C)C(=O)N(Cl)C(=O)N1Br`, for which the call in [1], in experiment [2], in experiment [3], in experiment [4], in experiment [5] and in [6] was inactive. The compound was called inactive in [7], in experiment [8], in [9], in experiment [10], in experiment [11] and in [13]. Moreover, the call in [14], in experiment [15], in [16], in experiment [17], in experiment [18] and in [19] was inactive. Besides, the half-maximal activity concentration (AC50) in experiment [12] is 62.7 µM (active).

As for `CCCCCCCCCCCCCC(=O)OCC(O)CO` (centres undefined), the result in experiment [1], in experiment [2], in experiment [3], in [4], in experiment [5] and in experiment [6] was inactive. The outcome in [7], in [8], in experiment [9], in experiment [10], in experiment [11] and in experiment [12] was inactive. The compound was classed as inactive in experiment [14], in experiment [15], in experiment [17] and in experiment [19]. For the same compound, the AC50 in experiment [20] is 67 µM (active).

`Cc1ccc(C)o1`: the outcome in experiment [1], in [2], in [3], in [4], in [5] and in [6] was inactive. The compound was called inactive in experiment [7], in experiment [8], in experiment [9], in [11], in experiment [12] and in experiment [13]. In addition, the outcome in [14], in [15], in experiment [16], in experiment [20], in experiment [17] and in experiment [18] was inactive. Also, the result in experiment [19] was inactive.

As for `CCc1cc(C(C)(C)C)c(O)c(C(C)(C)C)c1`, the outcome in experiment [1], in experiment [2], in experiment [3], in experiment [4], in experiment [5] and in experiment [6] was inactive. Besides, the result in [7], in experiment [8], in experiment [9], in [10], in experiment [11] and in experiment [13] was inactive. Besides, the result in experiment [14], in experiment [15], in experiment [17] and in [18] was inactive. The values for the AC50 in experiment [12], in experiment [16] and in experiment [20] were 8.94 µM (active), 33.4 µM (active) and 59.9 µM (active), respectively.
